# Laboratory results taken from PubChem BioAssay AID1508600 (Functional Genomics Laboratory (NCATS/FGL), 2020).
# Out of some 53,000 sequences screened, about 3,700 (7%) were called active.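 How the source made its calls: active means gene knockdowns whose robust z-score for IL-1 alpha signal is at least 2 or at most -2, so actives lie on both sides; inactive means the rest.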 This excerpt belongs to a sample that is enriched for actives.
# Experiment: Components of the Cytosolic LPS Sensing Pathway: Gene Identification via Genome-wide siRNA Screen;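 further: robust z of the log signal after scaling to non-targeting control siRNA wells of the plate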
# Conditions: RAW264.7 macrophages, IL-1a HTRF, actives lie on both sides, screened at 100 nM (by protocol), cells primed 5 h with Pam3CSK4 first
# Outline: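 Read-out: IL-1a HTRF on supernatant, divided by plate negative-control median ×100, log-transformed and converted to robust z-score. Cells were RAW264.7 given 100 nM siRNA, Pam3CSK4-primed 5 hours, then LipidA-transfected 24 hour.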
row,Sequence,z-score
1,CCGAUAAUAUCAAUGGAAATT against Med24,0.744 (inactive)
2,GCUUGAAUCCGAUUUGUUATT against Gramd1c,0.296 (inactive)
3,GGUGUGUAUGGUGCUAGGATT against Olfr1507,-2.43 (active)
4,CGUACUAUAGUAAAUCCAGTT against Clk1,2.4 (active)
5,CGUGUUCAAAAGAGUUUUCTT against Sos1,1.22 (inactive)
6,GGCGUAACCUAACAUGGGATT against Clec1b,-1.35 (inactive)
7,CCACUAUUUAAUCUUACCGTT against Hoxc13,0.175 (inactive)
8,GGAACCUAAUUGAAUGGCUTT against Cmbl,0.985 (inactive)
9,GCAGUCCAAAAAAUUCGGUTT against Stox2,-2.15 (active)
10,GGGAUGUAUUAGUGAAAGGTT against Dmpk,0.368 (inactive)
11,GGAAGAGAUGAAGAAAAUGTT against Cetn1,-1.01 (inactive)
12,GGUGUGUUUUAUGUGUCCCTT against Ctif,2.62 (active)
13,GAACUUUGCCAUUGAUUUGTT against Ndufs6,1.63 (inactive)
14,GGUGACUGGUAAAUGCCAGTT against Olfr1502,-0.428 (inactive)
15,GGAUGAGGGAACGUACAUUTT against Il18r1,5.74 (active)
16,GGAAGGAGAAGAAAACAUATT against Gtf3c6,-2.13 (active)
17,GGCUUCAGAUUUCGAUAUGTT against Nfkb2,1.02 (inactive)
18,GCCUCUAUUCUACACCACATT against Gpr137,-2.1 (active)
19,GGACUGUUUUAGAUUACUUTT against Klra4,0.968 (inactive)
20,GGCCAUUGAUCAAGACAAGTT against Glyat,1.66 (inactive)
21,GCAUAGUUGGAACCGUAUUTT against Tdpoz3,2.25 (active)
22,CCCAUGUAAGGAUGUGUCGTT against Frmd5,0.761 (inactive)
23,CGCUAGCUUAUUUUCCGCCTT against Slc49a4,1.1 (inactive)

row,Sequence,z-score
1,GGCCAGGUAUAAAUAUAUATT against Dusp8,4.51 (active)
2,GGACUGUUGAAUAAAACCUTT against Rnps1,-2.29 (active)
3,CGGACAAGAUAGUAUUCUUTT against Atp2b1,-1.06 (inactive)
4,CGAAUAUGGUAUUCACUCATT against Skint4,0.157 (inactive)
5,GGCAAAACAAAGAAUGAAATT against Prss40,-0.38 (inactive)
6,GGCAUGGAAUGAGCUUUUCTT against Nr2e3,3.83 (active)
7,CGUGGAAGAAAUAAUUAGGTT against Faap24,0.664 (inactive)
8,GGUGUAAAGUAAUCAAGGCTT against Dbx2,0.453 (inactive)
9,CCCUGGUGACUACGAGAAUTT against Chrna4,-0.462 (inactive)
10,CCAGGAUCAAAGAACUUAUTT against Olfr1424,-3.39 (active)
11,GGUGUCAGCUUACCAUUCATT against Triap1,-0.329 (inactive)
12,CCAAGUUGGCAUACUAUUCTT against Pank4,-0.126 (inactive)
13,GGUGAUUAGCAAUCAUCAGTT against Zfp942,-0.295 (inactive)
14,GGACAGAGAACAAAUGACCTT against 4931417E11Rik,-1.91 (inactive)
15,GGACAUUGCUGCCUAUAUCTT against Dynll2,0.452 (inactive)
16,GGAUGUUGUUUAUCGAGGATT against Med21,-0.572 (inactive)
17,GGAUGUGAAAUUCAAGCUUTT against Dhx34,-0.457 (inactive)
18,GGGAAGGACUGUAAGAAAATT against Dipk1a,-0.252 (inactive)
19,GGAGAAGGAUAGAGAUGGUTT against Phf5a,-1.84 (inactive)
20,GCCUACACCAGUCCUUUGATT against Baiap2l1,0.509 (inactive)
21,GCAAGGACCAAAUUACAUATT against Itgb3bp,2.45 (active)
22,CCUUUCCUACUCUGUACCCTT against Abcg1,2.22 (active)
23,CCUUGAUUGAGCCUGACUUTT against Hook2,0.543 (inactive)

row,Sequence,z-score
1,UGGCCACGACCCUGAACUUTT against Ghrhr,0.56 (inactive)
2,GGUUUUGAGAUUGAAAGAATT against Myof,-0.344 (inactive)
3,GCACAUACAGCUUAACAAATT against Nktr,1.27 (inactive)
4,GCAUGUGUCAAGAUGUCUGTT against Tec,1.36 (inactive)
5,GGGUGAUCUGUAGUAUUUUTT against Olfr574,-0.879 (inactive)
6,GGAGAAAUUCAAAAGGAAUTT against Ms4a6d,-0.764 (inactive)
7,GGCCGCCCUAAAAAGAAGCTT against Olfr95,1.29 (inactive)
8,GGAGUGCAGUCACUAUUUGTT against Il2rg,-0.0154 (inactive)
9,GCACCUCCACAAGAAUGAATT against Six2,0.466 (inactive)
10,GCUAAACGAGUUAUUGGUGTT against Ecpas,0.829 (inactive)
11,GGCCAUGCUGAAAGUAUUUTT against Olfr561,-1.46 (inactive)
12,GCUGAAUGAUAUGGAACCUTT against Vapa,-1.76 (inactive)
13,GGGAAGGAUUUUUGAUGAUTT against Arfgap1,1.33 (inactive)
14,GGCCUGUAAAAACUAUUGGTT against Mcpt4,0.122 (inactive)
15,GGGUGUGACGAUUCUCACCTT against Olfr800,0.705 (inactive)
16,GCAACAAUAUUGCUCUAGATT against Galntl6,-0.452 (inactive)
17,GCAGAAGAAGAAGGGUUCCTT against Emx1,3.59 (active)
18,GGCUCGAUUACUGAGUACATT against Bnip2,0.884 (inactive)
19,GGAUGAGGAGGAAAAGCUGTT against Nop2,-1.86 (inactive)
20,GGAUUCUGAGUGUACGUUUTT against Zfp28,0.0227 (inactive)
21,GGCAAUAAAUAUCCAGAAATT against Crygn,1.02 (inactive)
22,CGGCUUACGCAUGUCUAUGTT against Polr2a,-2.01 (active)
23,CCAUGACAAUGAAUAUCCUTT against Ms4a19,-1.24 (inactive)
